# Reference: PubChem BioAssay (NCATS)
# Records with an inconclusive call do not appear. Active and inactive are the calls of the source. Calls come from the whole dose curve; as a rule, active = well fitted inhibition curve with a large enough effect; inconclusive = small, poorly fitted or top-dose-only effect; inactive = flat fitted curve, though single readings scatter.
# Assay: Primary qHTS for inhibitors of nuclear receptor binding SET domain protein 2 (NSD2) in an isogenic RCH-ACV NSD2 p.E1099K mutant (9B) (AID 1645876); note: nearly all actives have a fitted effect of over 70% in size
# Conditions: RCH-ACV (leukaemia line) NSD2 E1099K (9B) viability, CellTiter-Glo, 72 h; series mostly up to 44.9 µM; activity change, negative = viability loss: at the top concentration
# % is set by controls: 0 for no effect and ±100 for the full control effect.
Compound,outcome,"activity change, negative = viability loss"
COc1ccc2c(c1)N1C(=O)C[C@@]34C=CC[N@+]5([O-])CC[C@H]2[C@H](CC3)[C@@]145,inactive,–
CC(C)C1CCC(C(=O)N[C@@H](Cc2ccccc2)C(=O)O)CC1 (some centres undefined),–,3.82% (inactive)
O=C(/C=C/c1ccc(O)cc1)O[C@H]1[C@H](OC2CCCCC2O)O[C@H](CO)[C@@H](O)[C@@H]1O (some centres undefined),–,-5.68% [at 17.3 µM] (inactive)
C[C@@H]1O[C@@H](O[C@H]2[C@@H]3C=CO[C@@H](O[C@@H]4O[C@H](CO)[C@@H](O)[C@H](O)[C@H]4O)[C@@H]3[C@@]3(CO)O[C@@H]23)[C@H](O)[C@H](OC(=O)/C=C/c2ccc(O)cc2)[C@H]1OC(=O)/C=C/c1ccc(O)cc1,–,-5.76% [at 17.3 µM] (inactive)
C=C(C(=O)O)[C@@H]1CC[C@H](C)[C@@H]2CC(=O)C(C)=C2C1,–,-4.13% (inactive)
C=C1[C@@H]2CC[C@@]3(C)[C@H](c4ccoc4)OC(=O)C[C@]13O[C@H]1CC(=O)C(C)(C)[C@H](C(O)C(=O)OC)[C@]12C (some centres undefined),–,-0.409% [at 17.3 µM] (inactive)
CC(C)(O)c1ccc2c(c1)C(=O)C[C@H]1[C@](C)(C(=O)O)CCC[C@]21C,inactive,–
Cc1ccc(C)c(NC(=O)CNS(=O)(=O)c2ccc3[nH]c(=O)oc3c2)c1,–,-8.23% (inactive)
CC1C2=CC(=O)OC2(O)CC2C1C(OC(=O)c1ccccc1)C(OC(=O)c1ccccc1)C1(O)C2(C)CCC(O)C1(C)C(=O)O (centres undefined),–,-14.4% [at 17.3 µM] (inactive)
COc1c(O[C@@H]2O[C@H](CO)[C@@H](O)[C@H](O)[C@H]2O)c(CCC(=O)O)cc2ccoc12,–,-13% (inactive)
CC1(C)CC[C@]2(C(=O)O[C@@H]3O[C@H](CO)[C@@H](O)[C@H](O)[C@H]3O)CC[C@]3(C)C(=CCC4[C@@]5(C)C[C@@H](O)[C@H](O)[C@@](C)(CO)C5[C@H](O)C[C@]43C)C2[C@@H]1O (some centres undefined),–,3.54% [at 17.3 µM] (inactive)
CC(C)(O)C1CC=C(C(=O)OC[C@H]2O[C@@H](OC(=O)C3=CCC(C(C)(C)O)CC3)[C@H](O)[C@@H](O)[C@@H]2O)CC1 (some centres undefined),–,0.947% [at 17.3 µM] (inactive)
C[C@]12CCC[C@](C)(C(=O)O)C1CCC13CC(CO)C(CCC12)C3 (some centres undefined),–,4.97% (inactive)
COc1ccc(C2OCC3C(c4cc(OC)c5c(c4)OCO5)OCC23)cc1OC (centres undefined),–,-8.26% [at 17.3 µM] (inactive)
COC(=O)C1=CO[C@@H](O[C@@H]2O[C@H](CO)[C@@H](O)[C@H](O)[C@H]2O)[C@@H]2C(C)CC(=O)[C@]12O (some centres undefined),–,-16.1% [at 17.3 µM] (inactive)
C/C=C(/C)C(=O)OC1CC(C)(C)CC2C3=CCC4C5(C)CCC(OC6OC(C)C(OC7OC(C(=O)O)C(O)C(OC8OC(CO)C(O)C(O)C8OC8OC(CO)C(O)C(O)C8O)C7O)C(O)C6O)C(C)(C)C5CCC4(C)C3(C)C(OC(=O)/C=C/C=C/C=C/CCC)C(OC(C)=O)C12CO (centres undefined),–,-8.21% [at 9.23 µM] (inactive)
CCCC/C=C\CCCCCc1cc(=O)c2ccccc2n1C,–,-6.95% (inactive)
C=CC1(C)CC2CCC3C(C)(C(=O)O)CCCC3(C)C2=CC1=O (centres undefined),–,4.54% (inactive)
C/C=C/C=C/C=C/C(=O)O[C@@H]1[C@@H](OC)C2=C(C(=O)N(C(CCC(=O)O)C(=O)O)C2)[C@@]2(C)CCCC(C)(C)[C@H]12 (some centres undefined),–,-2.57% [at 17.3 µM] (inactive)
CC(C)=CCC[C@](C)(O[C@@H]1O[C@H](CO[C@@H]2OC[C@H](O)[C@H](O)[C@H]2O)[C@@H](O)[C@H](O)[C@H]1O)[C@H]1CC[C@]2(C)[C@@H]1[C@H](O)C[C@@H]1[C@@]3(C)CC[C@H](O[C@@H]4O[C@H](CO)[C@@H](O)[C@H](O)[C@H]4O[C@@H]4O[C@H](CO)[C@@H](O)[C@H](O)[C@H]4O)C(C)(C)[C@@H]3CC[C@]12C,inactive [at 17.3 µM],–

Compound,outcome,"activity change, negative = viability loss"
CC1(C)C2CC[C@@]34CC(CC[C@H]3[C@]2(C)CC[C@@H]1O[C@@H]1O[C@H](CO)[C@@H](O)[C@H](O)[C@H]1O)[C@](C)(O)C4 (some centres undefined),–,3.63% [at 17.3 µM] (inactive)
CC(C)(CC(=O)N1CCCC1)NCC(=O)N1C[C@@H](F)C[C@H]1C#N,–,-0.437% (inactive)
O=C(O)c1ccnc(-c2cc(C(=O)NCCc3ccccc3)ccn2)c1,–,-8.8% (inactive)
C=CCc1cc(OC)c(OC(C)C(O)c2ccc(O)c(OC)c2)c(OC)c1 (centres undefined),–,-4.38% (inactive)
COc1cc(O)cc2c1C(=O)OC(C)C2 (centres undefined),–,-12.9% (inactive)
CC1=C2C(=O)C=C(CO)C2[C@H]2OC(=O)[C@H](C)[C@@H]2[C@@H](OC(=O)Cc2ccc(O)cc2)C1 (some centres undefined),–,3.78% [at 17.3 µM] (inactive)
CC1C(=O)OCC2=CC[N+]3([O-])CCC(OC(=O)C(C)(O)C1(C)O)C23 (centres undefined),inactive,–
C=C[C@@]1(C)CCC2=C([C@H]1OC(C)=O)[C@H](OC(C)=O)CC1[C@](C)(C(=O)OC)CC[C@H](OC(C)=O)[C@]21C (some centres undefined),–,-17.1% [at 17.3 µM] (inactive)
O=C(OC[C@H]1O[C@H](O[C@H]2CO[C@H](CO)[C@@H](O)[C@@H]2O)[C@H](O)[C@@H](O)[C@H]1O)c1ccccc1,–,-0.352% [at 17.3 µM] (inactive)
CC(=O)OC1CC(C(C)(C)O)OC2CCC3(C)OC4=C(C(=O)C=C5C(C)C(OC(C)=O)C6(C)C(C)OC546)C(O)C3C12C (centres undefined),–,-12.5% [at 17.3 µM] (inactive)
C[C@@H]1CC[C@]2(C(=O)O[C@@H]3O[C@H](CO[C@@H]4O[C@H](CO)[C@@H](O[C@@H]5O[C@@H](C)[C@H](O)[C@@H](O)[C@H]5O)[C@H](O)[C@H]4O)[C@@H](O)[C@H](O)[C@H]3O)CC[C@]3(C)C(=CCC4[C@@]5(C)C[C@@H](O)[C@H](O)[C@@](C)(CO)C5CC[C@]43C)C2[C@H]1C (some centres undefined),inactive [at 9.23 µM],–
C=C(C)[C@@H]1CC[C@]2(C(=O)O)CC[C@]3(C)C(CCC4[C@]5(C)C(CC[C@]43C)C(C)(C)[C@@H](O)[C@@H]5C(=O)O)C12 (some centres undefined),–,-0.499% [at 17.3 µM] (inactive)
COc1cc2c(cc1O)CC(O)(CO)C(CO)C2c1ccc(OC2OC(CO)C(O)C(O)C2O)c(OC)c1 (centres undefined),–,-4.42% [at 17.3 µM] (inactive)
COC(=O)c1ccc(OC)cc1O[C@@H]1O[C@H](CO[C@@H]2OC[C@@H](O)[C@H](O)[C@H]2O)[C@@H](O)[C@H](O)[C@H]1O,inactive [at 17.3 µM],–
CC(C)(OC1OC(CO)C(O)C(O)C1O)C1CCC(O)(CO)C2CC(=O)C(C)(O)C2C1 (centres undefined),inactive [at 17.3 µM],–
C[C@]1(O)CC[C@@H]2C(C(=O)O)=CO[C@@H](O[C@@H]3O[C@H](COC(=O)/C=C/c4ccc(O)c(O)c4)[C@@H](O)[C@H](O)[C@H]3O)[C@@H]21,inactive [at 17.3 µM],–
CC(C)C1CCC(CO)=CC1/C=C(\CO)C(=O)OCC1(O)CCC(C(C)C)C2C=C(C(=O)O)COC(=O)C21 (centres undefined),–,-9.53% [at 17.3 µM] (inactive)
OCC(O)C(c1c[nH]c2ccccc12)c1c[nH]c2ccccc12 (centres undefined),–,-5.64% (inactive)
O=C(Cc1ccccc1)OC[C@H]1O[C@H](O[C@H]2O[C@H](CO)[C@@H](O)[C@H](O)[C@H]2O)[C@H](O)[C@@H](O)[C@@H]1O,–,-1.23% [at 17.3 µM] (inactive)
